Rows were chosen to be rich in hits. Some 5.9% of all compounds tested hit in one or more screens of this group.
GALK inh: galactokinase (human) inhibition; P51570; Purified GALK, Kinase-Glo residual ATP luminescence; Potency, µM (top dose mostly 57.5 µM), inactives show top-dose activity change, negative = inhibition, hits mostly inhibitors; 0.007% of 270,000 active; AID 1868; also: potency is read from the fitted curve at half-maximal effect
Target sequence (P51570 whole entry, looked up): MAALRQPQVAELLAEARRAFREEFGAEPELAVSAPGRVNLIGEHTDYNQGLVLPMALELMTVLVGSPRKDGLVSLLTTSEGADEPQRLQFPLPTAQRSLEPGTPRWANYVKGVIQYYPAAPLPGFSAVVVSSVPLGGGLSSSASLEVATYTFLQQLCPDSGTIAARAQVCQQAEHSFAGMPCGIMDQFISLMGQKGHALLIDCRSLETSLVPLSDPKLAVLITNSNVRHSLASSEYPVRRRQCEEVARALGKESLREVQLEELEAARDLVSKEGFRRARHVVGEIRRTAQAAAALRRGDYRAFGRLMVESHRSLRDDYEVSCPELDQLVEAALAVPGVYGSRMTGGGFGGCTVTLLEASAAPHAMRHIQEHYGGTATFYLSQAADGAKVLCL
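ATP-depletion format; final 35 uM ATP, 100 uM D-galactose, 5 nM enzyme; pH 8.0 HEPES/Mg2+ buffer; 60 min RT; luminescence read 10 min after detection reagent.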
TrxR1 substrate: is turned over as a substrate by rat TrxR1; Potency, µM (highest dose often 114 µM), inactives show at the highest dose activity change, negative = substrate turnover; AID 588456; 0.01% of 390,000 active; purified TrxR1 substrate turnover, NADPH consumption readout; also: potency is read from the fitted curve at half-maximal effect; nearly all actives have a fitted effect of over 50% in size
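Rat TrxR1, dispensed at 90 nM, was prereduced with 400 uM NADPH (final) for 5 min at ~22 deg C, then incubated with compound 15 min before 400 uM selenite. A first-read NADPH fluorescence drop versus no-compound background flagged substrates.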
RORgamma inh: blocks mouse ROR gamma transcriptional activity | Potency, µM (top dose mostly 53.6 µM), for the others: top-dose activity change, negative = inhibition, actives largely listed as inhibitors | 5.4% of 310,000 active | P51450 | Drosophila S2 Gal4-RORgamma UAS-luciferase reporter, 20 h; also: potency is read from the fitted curve at half-maximal effect; nearly all actives have a fitted effect of over 60% in size
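Stably transfected Drosophila Schneider cells are the test system, with ROR gamma fused to Gal4 and luciferase under UAS control; luminescence is read after 20 hr of 700 uM copper sulfate induction at ambient temperature.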
rTrxR1 inhibitor: rat TrxR1 inhibition; 1% of 390,000 active; recombinant rTrxR1, NADPH fluorescence consumption, selenite substrate; Potency, µM (series often up to 114 µM), without a hit: at the top dose activity change, negative = inhibition, hits mostly inhibitors; also: potency is read from the fitted curve at half-maximal effect; nearly all actives have a fitted effect of over 65% in size
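Rat TrxR1 (90 nM in the dispensed reagent) was pre-reduced with 400 uM NADPH for 5 min at room temperature, then incubated with compound for 15 min. After 400 uM selenite was added, NADPH fluorescence (Ex 340/Em 450 nm) was followed for 8 min.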
Gal4-VP16 FLuc: inhibits Gal4-VP16 luciferase reporter, ROR gamma counter-screen; Potency, µM (highest dose often 53.6 µM), inactives show top-dose activity, negative = inhibition, usual class: inhibitors; Drosophila S2 Gal4-VP16 UAS-luciferase, luminescence, 20 h; 3.5% of 310,000 active;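 also: Gal4-VP16 expression switched on by copper sulfate through the metallothionein promoter; potency is read from the fitted curve at half-maximal effect; nearly all actives have a fitted effect of over 50% in size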
FBPA coupling cs: counter-screen for Giardia aldolase inhibitors: coupling enzyme system. activity change, negative = inhibition, % at 58.2 µM, hits read low. AID 2472. 0.67% of 290,000 active. coupling enzyme system counterscreen, AmpLite Red fluorescence; in the data active = activity change below about -30%
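Counterscreen lacking aldolase: glyceraldehyde-3-phosphate coupling-enzyme reagent preincubated 10 min at RT with compound (at 57.5 uM final), then substrate/coupling system with AmpLite Red added; fluorescence read at 525/598 nm after 20 min RT.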
* marks the source's active call; other numbers are inactive results; ? = inconclusive; . = no result given; [ ] = dose if it differs, or a comment. Unless noted, calls follow the shape of the dose curve; as a rule, active = well fitted curve in the direction sought with a large enough effect; inconclusive = small, poorly fitted or top-dose-only effect, or another doubt; inactive = no such curve, though single readings can be large; an effect the other way counts as inactive or inconclusive. % is scaled to controls: 0 for no effect and ±100 for the full control effect.

SMILES | GALK inh | TrxR1 substrate | RORgamma inh | rTrxR1 inhibitor | Gal4-VP16 FLuc | FBPA coupling cs
COc1cc(/C=C(/NC(=O)c2ccccc2Cl)C(=O)O)cc(OC)c1OC | -3.5% | -6.0% | -2.3% | -4.3% | -6.8% | -2.0
O=C(CCNC(=O)c1ccccc1Cl)NCC1CCCO1 (configuration not stated) | . | -4.2%[57.1 µM] | . | -9.0%[57.1 µM] | . | .
NS(=O)(=O)c1ccc(NC(=S)NC(=O)c2cccs2)cc1 | -1.6% | -1.5% | -18.7% | 11.2µM* | -1.5% | 1.0
O=C(Oc1ccc(Cl)c2cccnc12)c1cccnc1 | -2.0% | -3.5%[57.1 µM] | 0.891µM* | 12.7%[57.1 µM] | 1µM* | -1.9
c1ccc(-c2nc(N3CCOCC3)c3ccccc3n2)nc1 | -2.4% | -10.0% | 2.51µM* | -16.4% | 5.62µM* | 4.7
CC(NC(=O)/C=C/c1ccco1)c1nc2ccccc2n1Cc1cccc(Cl)c1 (configuration not stated) | 0.8% | -2.5% | ? | 14.1µM* | 11.2µM* | 0.1
O=C(N/N=C/c1cc([N+](=O)[O-])ccc1O)c1c[nH]c2ccccc12 | . | 3.1% | 5.01µM* | 28.8% | ? | 0.1
Cc1ccc(NC2=Nc3ccccc3CC2)cc1 | 0.0% | -7.2% | 11.2µM* | -11.0% | ? | 2.0
COCCn1c(=S)[nH]c2cc(C(=O)NCCc3ccccc3)ccc2c1=O | -5.8% | 3.7% | -11.0% | 4.5% | 2.0% | .
CNc1ccc(Oc2nc([N+](=O)[O-])nn2C)cc1 | 1.9% | 6.1% | -6.2% | 9.9%[57.1 µM] | 4.2% | -8.3
O=C(CSc1nc2ccccc2c(=O)n1CC1CCCO1)NCc1ccc2c(c1)OCO2 (configuration not stated) | -1.9% | 2.3%[57.1 µM] | -7.1% | 29.2% | 7.9% | -2.5
COc1c(-c2coc3cc4c(cc3c2=O)CC(OC(C)=O)C(C)(C)O4)ccc2c1C=CC(C)(C)O2 (configuration not stated) | . | . | 2.51µM* | . | 1.26µM* | -0.8
COC(=O)c1ccccc1-c1ccc(C(c2c(C)[nH][nH]c2=O)c2c(C)[nH][nH]c2=O)o1 | -1.1% | -25.2%[57.1 µM] | 37.3% | -32.6%[57.1 µM] | -6.3% | -0.6
CCOC(=O)c1sc(NC(=S)NC(=O)C2CCCC2)cc1C | -1.2% | 7.2%[57.1 µM] | 4.47µM* | -4.7% | 3.16µM* | -1.0
CCC(NS(=O)(=O)c1ccc(C)cc1)C(=O)N1CCOCCOCCOCC1 (configuration not stated) | 0.3% | -17.6%[57.1 µM] | -21.0% | 13.6%[57.1 µM] | 10.4% | 4.0
CC(Cc1cccs1)NC(=O)Nc1ccccc1 (configuration not stated) | 0.5% | 0.4%[57.1 µM] | 18.9% | -4.8%[57.1 µM] | 22.5% | -0.6
CC(=O)OC1COC(n2c(O)c(N=NC(N)=S)c3ccccc32)C(OC(C)=O)C1OC(C)=O (configuration not stated) | 6.1% | -2.8% | 6.31µM* | 2.1% | 10µM* | -7.0
COc1ccc(N2CCN(C(=O)C3CCCN(S(=O)(=O)c4ccc5c(c4)CCCN5C(C)=O)C3)CC2)cc1 (configuration not stated) | . | -3.3%[57.1 µM] | . | 5.9%[57.1 µM] | . | .
O=S(=O)(NC1CCCc2ccccc21)c1cnc[nH]1 (configuration not stated) | 0.1% | 4.5% | 12.6µM* | 9.1% | ? | 3.3
CCC/C=C1/CCCOC(C(=O)NCCNCCO)(C(F)(F)F)C1 (configuration not stated) | . | 7.6% | -18.3% | ? | -13.7% | 2.3
O=C(CS(=O)c1ccc(C(F)(F)F)cc1[N+](=O)[O-])Oc1ccc(Cl)cc1 (configuration not stated) | -1.4% | -11.5% | ? | 50.1µM* | ? | -15.0
COc1ccc2c(/C=N/Nc3ccc(C(=O)O)cc3)c[nH]c2c1 | 1.7% | -2.2% | ? | -14.7% | 5.01µM* | 1.1
COC(=O)c1ccccc1NC(=O)c1cc(-c2cccs2)on1 | 2.8% | 15.4% | 2.0% | 26.0% | -11.0% | 1.1
O=C(Cn1cc(C(F)(F)F)ccc1=O)N/N=C/c1ccccc1O | 3.3% | -10.8% | 2µM* | -4.6% | 10µM* | 0.7
CC(=O)N1CCc2cc(S(=O)(=O)NCCC(=O)NCCc3ccc(Cl)cc3)ccc21 | 1.1% | 1.7% | ? | 13.4% | ? | 5.3
CCN1CCc2c(sc(N)c2C(N)=O)C1 | 2.0% | 80.2% | -5.7% | -64.7% | 0.9% | -14.9
Cc1ccccc1-c1noc(N)c1C#N | -0.5% | 1.9% | 5.62µM* | -17.9% | ? | -6.3
O=C(NN/C(=N/S(=O)(=O)c1ccc(Cl)cc1)c1ccccc1)c1ccc(O)cc1 | 0.5% | 6.9%[57.1 µM] | -33.4% | 12.5% | -24.8% | 3.3

Screening data (PubChem)
